# FMDV antiviral = antivirals against foot and mouth disease virus; Potency, µM (doses to about 57.9 µM), inactives show at the highest dose activity change, negative = inhibition, usual class: inhibitors; FMDV antiviral cell-based qHTS; 1.2% of 410,000 active; calls by dose curve; tested in HEK293T cells; further: read-out not given here; potency means the concentration at half of the fitted maximal effect; nearly all actives have a fitted effect of over 45% in size
# LASV entry inh = inhibitors of Lassa virus binding or cell entry. Lassa virus pseudotype entry inhibition, cell reporter. Potency, µM (titrated, usually from 37.9 µM), inactives show top-dose activity change, negative = inhibition, usual class: inhibitors. 1.2% of 300,000 active. AID 540256; calls by dose curve; tested in HEK293 cells; further: potency means the concentration at half of the fitted maximal effect; nearly all actives have a fitted effect of over 50% in size
# VACV mCherry inh = inhibitors of vaccinia virus infection (mCherry reporter signal); Vaccinia virus mCherry reporter infection, fluorescence; Potency, µM (series often up to 36.5 µM), inactives show at the highest dose activity change, negative = inhibition, hits mostly inhibitors; 0.63% of 310,000 active; AID 720579; calls by dose curve; tested in A549 cells; further: potency means the concentration at half of the fitted maximal effect; nearly all actives have a fitted effect of over 35% in size
# Vaccinia Venus = inhibitors of vaccinia virus (Venus reporter). Vaccinia virus Venus reporter expression, fluorescence. AID 720580. 0.46% of 330,000 active. Potency, µM (series often up to 36.5 µM), inactives show top-dose activity change, negative = inhibition, actives largely listed as inhibitors; calls by dose curve; tested in A549 cells; further: potency means the concentration at half of the fitted maximal effect; nearly all actives have a fitted effect of over 30% in size
# HCMV inh = inhibitors of human cytomegalovirus; HFF cells, HCMV-luciferase reporter, 72 h; active compounds read low; activity change, negative = inhibition, % at 57.5 µM; 4.5% of 410,000 active; in the data active means activity change below about -60%; inconclusive means no clear call, values can overlap the other calls; inactive means above about -39%
#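 Steps: HFFs plated, 16 h 37C; compounds added; HCMV-luciferase added to MOI 1 PFU/cell; 72 h 37C; OneGlo reagent, 5 min room temperature; luminescence read, normalized to controls.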
# MARV entry inh = blocks Marburg virus binding to or entry into cells. Marburg virus pseudotyped entry inhibition, cell reporter. Potency, µM (top dose mostly 37.8 µM), for the others: top-dose activity change, negative = inhibition, most hits filed as inhibitors. 1.8% of 300,000 active; calls by dose curve; tested in HEK293 cells; further: potency means the concentration at half of the fitted maximal effect
# * marks the source's active call; other numbers are inactive results; i = inactive; ? = inconclusive; . = no result shown; [ ] = remark or other dose. A selection: hits, their analogues and other compounds. The true share with any hit is near 6.5%. On the % scale 0 is the no-effect control and ±100 the full control effect.
SMILES,FMDV antiviral,LASV entry inh,VACV mCherry inh,Vaccinia Venus,HCMV inh,MARV entry inh
O=C(Nc1ccccc1O)c1cc(S(=O)(=O)N2CCOCC2)c(Cl)cc1Cl,16µM*,-17%[14.3 µM],-23%,-25%,?,?
CC[C@]12c3[nH]c4cc(-c5ccco5)ccc4c3CCN1C(=O)[C@@H](CC(=O)NCc1cccc(C(F)(F)F)c1)C[C@@H]2C(=O)N1CCN(C(=O)c2ccco2)CC1,?,.,13µM*,?,-3,.
COc1cccc2c1C(=O)c1c(O)c3c(c(O)c1C2=O)CC(O)(C(=O)CO)CC3OC1CC(N(C)C)C(O)C(C)O1 (centres undefined),-5%,?,i,i,-98*,?
CC(C)Oc1ccc(CNC(=O)Nc2ccc3c(c2)N(C)C(=O)c2ccccc2S3)cc1,?,-5%[46.1 µM],?,?,-76*,?
COc1ccc(CCn2c(-c3ccco3)nc3ccccc3c2=O)cc1OC,32µM*,?,-13%,-10%,7,?
CCCC(=O)N1CCN(c2ccc(NC(=O)c3ccc4c(c3)OCCO4)cc2)CC1,?,7%,-8%,-4%,40,8%[46.1 µM]
CC(=O)c1c(C)[nH]c(C(=O)OCC(=O)Nc2ccc(C)cc2[N+](=O)[O-])c1C,5µM*,3%,.,.,?,?
Cc1ccc2c(c1)[C@H]1[C@H](CO2)[C@H](c2ccccc2)[C@]2(C)C(=O)Nc3ccc(Cl)cc3C(=O)N12,-23%,.,-24%,?,-33,.
CCOC(=O)C1CCN(C(c2cccc(F)c2)c2c(O)cc(C)n(Cc3ccco3)c2=O)CC1 (centres undefined),-25%,0%[46.1 µM],-6%,2%,22,.
CCCN(CC1CC1)c1nc(N)c2c(N)nc(OC)cc2c1C#N,?,-20%,11µM*,?,-14,?
Cc1cnc(C(=O)O)c[n+]1[O-],-4%,.,.,.,.,.
CCN(c1ccccc1)S(=O)(=O)c1ccc(NCC2COc3ccccc3O2)nc1 (centres undefined),?,16µM*,.,.,8,?
O=C(COc1ccccc1Cl)Nc1ccc2nc(SCC(=O)N3CCOCC3)sc2c1,?,3%[46.1 µM],-12%,-14%,-35,?
COc1ccc(-c2cc(=O)oc3c(C)c(OC(C)C(C)=O)ccc23)cc1 (centres undefined),-25%,.,.,.,20,.
Cc1ccc(-c2csc(NC(=O)C3CC(=O)N(c4ccc5c(c4)OCCO5)C3)n2)o1 (centres undefined),.,.,-4%,-18%,.,.
Cc1ccc(CNC(=O)C(=O)NCCCn2ccnc2)cc1,-9%,-23%,-13%,-4%,-67*,4%
CCC(CC)NC(=O)c1ccccc1Oc1ccccc1,-19%,3%,.,22%,4,-28%
N#Cc1cccc(NC(=O)CSc2nc3c(cc2C#N)N2CCC3CC2)c1,40%,?,-23%,-17%,-83*,?
CC1(C(=O)NCCc2c[nH]c3ccccc23)CCN1Cc1ccccc1OC(F)F (centres undefined),-26%,.,?,1%,-96*,.
COc1ccc(C(=O)/C=C/c2ccc(OC)c(CN3CCOCC3)c2)cc1,14µM*,?,10µM*,?,-77*,?
Cc1ccc(C)c(C(Nc2ccccc2)c2ccc3ccc(C)nc3c2O)c1 (centres undefined),6%,.,7.9µM*,?,15,.
CC1(C)O[C@H]2[C@@H](O1)[C@@H](C(=O)Nc1ccccc1O)O[C@@H]1OC(C)(C)O[C@@H]12,19%,-3%[46.1 µM],-1%,-12%,-1,-4%[46.1 µM]
COc1ccccc1Nc1c2c(nc3ccc(NC(=O)c4cccc(OC)c4OC)cc13)CCCC2,?,7.9µM*,-12%[7.34 µM],-13%[7.34 µM],-98*,?
CCN(c1ccccc1)S(=O)(=O)c1cccc(C(=O)NCC(c2ccco2)N2CCCCC2)c1 (centres undefined),-10%,-28%,?,-24%,-71*,?
Cc1cc(C(=O)N/N=C2\CC(=O)CC(C)(C)C2)c(C)n1-c1ccccc1,0%,20%,.,.,?,2.9µM*
SMILES,FMDV antiviral,LASV entry inh,VACV mCherry inh,Vaccinia Venus,HCMV inh,MARV entry inh
COc1ccc(/C=C/C(=O)N2CCc3c(cnc(C)c3CNC(=O)c3ccsc3)C2)cc1OC,-9%,.,-11%,-8%,.,.
Cc1cccc(N2CCN(C(=O)C3CC(=O)N(C4CCCC4)C3)CC2)c1C (centres undefined),?,-12%,-29%,-12%,-63*,?
COc1ccccc1S(=O)(=O)N(C)C[C@H]1Oc2cc(Br)ccc2S(=O)(=O)N([C@H](C)CO)C[C@H]1C,.,.,.,.,-23,.
CCC(Sc1nc(-c2ccc(F)cc2)nc2c1Cc1c(CO)cnc(C)c1O2)C(=O)Nc1ccc(F)cc1 (centres undefined),-3%,3%[46.1 µM],-6%,-12%,17,.
C/C(=N\OC(=O)c1c(-c2c(F)cccc2Cl)noc1C)c1nccs1,-2%,-7%[46.1 µM],-3%,-5%,18,-23%[46.1 µM]
O=C(Nc1ccc2nc(SCC(=O)N3CCOCC3)sc2c1)c1ccc(Br)cc1,?,1%[46.1 µM],-12%,-13%,-4,?
Cc1cccc(CCNC(=O)c2ccc(CSCc3cccc(Cl)c3)o2)c1,-23%,-16%[46.1 µM],-12%,2%,0,.
COC(=O)[C@@H]1CCCN1C(=O)c1cc(NC(=O)c2ccccc2)cc2ncn(C3CCCC3)c12,-4%,.,-3%,0%,.,.
Cc1ccc([N+](=O)[O-])cc1N=Nc1c(-c2ccc([N+](=O)[O-])cc2)[nH]n(C(N)=S)c1=O,2.5µM*,.,.,.,.,.
Cc1ccc(NC(=O)C2CCN(S(=O)(=O)c3cc([N+](=O)[O-])ccc3Cl)CC2)nc1,?,.,.,.,-30,.
CCCN1[C@@H]2c3cccc(=O)n3C[C@H]1[C@H](CO)[C@H]2C(=O)OC,.,.,.,.,-1,.
Cc1ccc2[nH]c(O)c(N=NC(N)=S)c2c1,-8%,.,.,.,-38,.
COc1ccc(/C=C2\Sc3ccc(C(=O)N4CCN(Cc5ccccc5)CC4)cc3N(C)C2=O)cc1OC,13µM*,.,.,.,-83*,.
COc1ccc2c(c1)C(C)=CC(C)(C)N2S(=O)(=O)c1ccc(NC(C)=O)cc1,-27%,?,-15%,?,-90*,1.1µM*
CNc1cc(OC)c(C(=O)N[C@H]2CCN(Cc3ccccc3)[C@H]2C)cc1Cl,-17%,.,.,.,.,.
CCN1C(=O)N(S(=O)(=O)c2ccc(C)cc2)C(c2ccccc2)C(C(=O)OC)=C1C (centres undefined),.,.,.,.,.,17%[14.2 µM]
CN1c2ccccc2C(C)(C)C12CC(c1cccc(S(=O)(=O)N3CCCC3)c1)=NO2 (centres undefined),-24%,0.52µM*,i,2%,-72*,0.46µM*
O=C(NCCN1CCCC1)[C@@H]1[C@@H](CO)[C@@H]2Cn3c(cccc3=O)[C@@H]2N1C(=O)c1ccccc1,.,.,.,.,30,.
COc1ccc(NC(=O)Nc2nnc(-c3cccs3)s2)cc1,37%,.,i,-2%,37,2%
